Measurements reported in the supplement of paper PMC6555819.

Key:
Test in all cases: PBM binding z-score (relative to random genomic background probes); higher = stronger binding; sequences stand for … in GC…GCGATTGACAGCGTAGAATGAAGG
[1] = tested on: PPARg:RXRa DBDmut IVT, anti-RXR (DBD mutation: RXRa K156A/R161A, NR concentration 270 nM, RXRa partner concentration 90 nM)
How it was run: (§1)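 Scanned fluorescence from custom Agilent 4×180K protein-binding microarrays was regression-normalized. Binding z-scores use random background probes as reference. Ligand-free nuclear receptor dimers were incubated on the arrays for 1 h and detected with antibodies against each partner (one per run).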

[2] = tested on: PPARg:RXRa IVT, anti-PPARg (NR concentration 270 nM, RXRa partner concentration 90 nM)
How it was run: as §1

[3] = tested on: PPARg DBDmut IVT, anti-PPARg (DBD mutation: PPARg1 K132A/R137A, NR concentration 270 nM)
How it was run: as §1

[4] = tested on: PPARg homodimer (NR concentration 180 nM)
How it was run: as §1

[5] = tested on: PXR:RXRa (NR concentration 270 nM, RXRa partner concentration 90 nM)
How it was run: as §1

[6] = tested on: PXR homodimer (NR concentration 270 nM)
How it was run: as §1

[7] = tested on: RARa:RXR (NR concentration 270 nM, RXRa partner concentration 90 nM)
How it was run: as §1

[8] = tested on: RARa homodimer (NR concentration 270 nM)
How it was run: as §1

[9] = tested on: RARb:RXRa (NR concentration 270 nM, RXRa partner concentration 90 nM)
How it was run: as §1

[10] = tested on: RARb homodimer (NR concentration 270 nM)
How it was run: as §1

[11] = tested on: RARg:RXRa (NR concentration 270 nM, RXRa partner concentration 90 nM)
How it was run: as §1

[12] = tested on: RARg homodimer (NR concentration 270 nM)
How it was run: as §1

[13] = tested on: RXRa DBDmut IVT, anti-RXR (DBD mutation: RXRa K156A/R161A, NR concentration 90 nM)
How it was run: as §1

[14] = tested on: RXRa homodimer (NR concentration 180 nM)
How it was run: as §1

[15] = tested on: THRa:RXRa (NR concentration 90 nM, RXRa partner concentration 90 nM)
How it was run: as §1

[16] = tested on: THRa homodimer (NR concentration 90 nM)
How it was run: as §1

[17] = tested on: VDR homodimer (NR concentration 270 nM)
How it was run: as §1

Sequence | PBM binding z-score [1] | PBM binding z-score [2] | PBM binding z-score [3] | PBM binding z-score [4] | PBM binding z-score [5] | PBM binding z-score [6] | PBM binding z-score [7] | PBM binding z-score [8] | PBM binding z-score [9] | PBM binding z-score [10] | PBM binding z-score [11] | PBM binding z-score [12] | PBM binding z-score [13] | PBM binding z-score [14] | PBM binding z-score [15] | PBM binding z-score [16] | PBM binding z-score [17]
CGAACTAGGTCAAAGGAGAGTGAAAGGCGACGTA | 8.02 | 7.99 | 0.59 | 0.681 | 1.1 | -0.124 | 1.85 | -0.114 | 3.65 | 2.43 | 3.75 | 4.22 | 1.62 | 3 | 2.32 | 0.277 | 0.0165
CGAACTAGGTCAAAGGGCAGTGAAAGGCGACGTA | 8.19 | 8.52 | 0.155 | 2.2 | 2.96 | -0.191 | 4.78 | -0.269 | 4.31 | 3.46 | 5.34 | 4.91 | 1.65 | 5.31 | 3.11 | 0.218 | 0.354
ATATGTACGTTAGGGTCATTCAGAAAGTAGGGAA | 0.518 | 2.04 | 1.66 | 2.39 | 4.47 | 1.32 | 4.93 | 1.08 | 3.1 | 2.98 | 3.78 | 2.71 | 2.3 | 4.98 | 3.78 | 2.87 | 3.98
CGAACTAGGGCACCAGGACAGTGAAGAGGTTGGA | 7.2 | 6.94 | -0.192 | 0.184 | -0.709 | -0.309 | -0.404 | -1.02 | 1.42 | 0.758 | 0.748 | 1.34 | 0.0116 | 0.278 | 1.05 | 0.327 | -0.274
CGAACTAGGTCACCAGGAGAGTGAAGAGGTTGGA | 8.2 | 8.65 | 3.69 | 2.38 | 1.22 | -0.0382 | 2.45 | -0.347 | 4.04 | 3.18 | 4.34 | 5.04 | 1.08 | 3.02 | 2.98 | 1.09 | 0.207
CGAACTAGGTCACCAGCACAGTGAAGAGGTTGGA | 8.34 | 8.76 | 0.181 | 1.79 | 1.41 | 0.0792 | 2.39 | 0.262 | 4.11 | 3.37 | 4.43 | 5.44 | 1.35 | 3.29 | 3.1 | 1.29 | 0.496
CGAACTCGGTCACCAGGACAGTGAAGAGGTTGGA | 4.23 | 3.87 | -0.647 | 0.233 | 0.0316 | -0.302 | 0.493 | -0.227 | 2.69 | 1.97 | 2.47 | 3.48 | 0.319 | 1.01 | 1.86 | 0.326 | 0.21
CGAACTAGGTCAAAGGACACTGAAAGGCGACGTA | 8.08 | 8.34 | 1.03 | 3.64 | 1.6 | -0.0402 | 2.85 | 0.514 | 3.86 | 3.06 | 4.19 | 4.7 | 1.6 | 3.12 | 2.69 | 0.861 | 0.852
CGAACTAGGTCACCAGGACAGTCAAGAGGTTGGA | 8.33 | 8.73 | 2.35 | 2.43 | 1.51 | 0.0182 | 2.72 | 0.536 | 4.28 | 3.44 | 4.37 | 5.18 | 1.24 | 3.33 | 3.46 | 1.89 | 0.612
CGAACTAGGTCACCAGGCCAGTGAAGAGGTTGGA | 8.23 | 8.8 | 0.89 | 2.25 | 1.18 | -0.53 | 2.73 | -0.334 | 4.22 | 3.33 | 4.61 | 5.11 | 1.05 | 3.21 | 2.98 | 0.969 | 0.372
CGAACTAGGTCACCCGGACAGTGAAGAGGTTGGA | 8.23 | 8.41 | 0.442 | 2.42 | 1.55 | 0.0197 | 2.64 | 0.174 | 4.22 | 3.23 | 4.48 | 5.44 | 1.27 | 2.93 | 2.98 | 1.47 | 1.13
ATATGTAGGTTTGGGTCATTCAGAAAGTAGGGAA | 2.79 | 3.08 | 1.3 | 2.99 | 2.17 | 1.25 | 2.47 | 2.33 | 2.07 | 2.2 | 1.92 | 1.33 | 1.36 | 2.05 | 2.74 | 2.23 | 2.22
CGAACTAGGTCAAAGGACAGTGAGAGGCGACGTA | 7.99 | 8.52 | 1.52 | 1.96 | 0.82 | -0.246 | 2.11 | 0.479 | 3.81 | 3.04 | 3.93 | 4.52 | 1.67 | 3.04 | 2.62 | 0.63 | 0.723
ATATGTAGGATAGGGTCATTCAGAAAGTAGGGAA | 2.75 | 3.63 | 1.68 | 2.36 | 3.47 | 1.46 | 4.19 | 1.52 | 2.69 | 2.75 | 3.19 | 2.22 | 1.78 | 4.32 | 3.59 | 2.24 | 3.42
ATATGTAGGTTAGGGTTATTCAGAAAGTAGGGAA | 6.88 | 6.54 | 2.32 | 2.77 | 2.33 | 1.31 | 2.55 | 1.94 | 1.57 | 1.72 | 1.45 | 1.05 | 1.06 | 2.13 | 2.45 | 1.52 | 1.23
CGAACAAGGTCAAAGGACAGTGAAAGGCGACGTA | 3.85 | 5.39 | 1.79 | 2.54 | 4 | 0.956 | 4.62 | 0.893 | 4.98 | 3.95 | 5.92 | 5.92 | 3.59 | 5.76 | 3.57 | 1.54 | 2.26
